# Hit rate of the full screen: of about 5,500 compounds, about 2,000 (36%) were called active. Another 18% or so got no clear call; they are omitted. The list shows a part of the results. Unmarked numbers belong to inactive results. No stated cut-off is given here; in the data, active means normalized growth mostly below about 0.91 (no sharp cut-off); inconclusive means no clear call, values can overlap the other calls; inactive means mostly above about 0.92.
# Assay: chemical genetic growth profiling, strain panel (AID 1159580);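 further: tested at 20 µM; growth read once vehicle control cultures reached saturation at 30 °C; 1 = growth at the plate median or of vehicle wells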
# Settings: S. cerevisiae deletion strains, growth OD
structure (smiles),measurement,setting,value
O=C(Oc1cccc2cccnc12)c1ccccc1,normalized growth,"locus YAL021C, strain ccr4, stronger effect = lower value",0.962
same,normalized growth,"locus YAL026C, strain drs2, stronger effect = lower value",0.921
same,normalized growth,"locus YAL030W, strain snc1, stronger effect = lower value",0.928 (active)
same,normalized growth,"locus YBL061C, strain skt5, stronger effect = lower value",0.951
same,normalized growth,"locus YBR009C, strain hhf1, stronger effect = lower value",0.956
same,normalized growth,"locus YBR023C, strain chs3, stronger effect = lower value",0.956
same,normalized growth,"locus YBR171W, strain sec66, stronger effect = lower value",0.917
same,normalized growth,"locus YBR231C, strain swc5, stronger effect = lower value",0.995
same,normalized growth,"locus YBR279W, strain paf1, stronger effect = lower value",0.957
same,normalized growth,"locus YCL011C, strain gbp2, stronger effect = lower value",0.959
same,normalized growth,"locus YCL016C, strain dcc1, stronger effect = lower value",0.952
same,normalized growth,"locus YCL061C, strain MRC1, stronger effect = lower value",0.967
same,normalized growth,"locus YCL069W, strain vba3, stronger effect = lower value",0.948
same,normalized growth,"locus YCR088W, strain abp1, stronger effect = lower value",0.936
same,normalized growth,"locus YDL005C, strain med2, stronger effect = lower value",0.962
same,normalized growth,"locus YDL040C, strain nat1, stronger effect = lower value",0.951
same,normalized growth,"locus YDR001C, strain nth1, stronger effect = lower value",0.936
same,normalized growth,"locus YDR069C, strain doa4, stronger effect = lower value",0.953
same,normalized growth,"locus YDR137W, strain rgp1, stronger effect = lower value",0.688 (active)
same,normalized growth,"locus YDR159W, strain sac3, stronger effect = lower value",0.971
same,normalized growth,"locus YDR195W, strain ref2",1.12
same,normalized growth,"locus YDR297W, strain sur2, stronger effect = lower value",0.937
same,normalized growth,"locus YDR334W, strain swr1, stronger effect = lower value",0.921
same,normalized growth,"locus YDR335W, strain msn5, stronger effect = lower value",0.938
same,normalized growth,"locus YDR392W, strain spt3, stronger effect = lower value",0.601 (active)
same,normalized growth,"locus YEL003W, strain gim4, stronger effect = lower value",0.94
same,normalized growth,"locus YEL037C, strain rad23, stronger effect = lower value",0.961
same,normalized growth,"locus YEL061C, strain CIN8 (second series), stronger effect = lower value",0.943
same,normalized growth,"locus YER015W, strain faa2, stronger effect = lower value",0.965
same,normalized growth,"locus YER016W, strain bim1, stronger effect = lower value",0.96
same,normalized growth,"locus YER111C, strain swi4, stronger effect = lower value",0.955
same,normalized growth,"locus YER155C, strain BEM2 (second series), stronger effect = lower value",0.89
same,normalized growth,"locus YFR010W, strain ubp6, stronger effect = lower value",0.951
same,normalized growth,"locus YGL167C, strain pmr1, stronger effect = lower value",0.927
same,normalized growth,"locus YGL173C, strain kem1, stronger effect = lower value",0.908
same,normalized growth,"locus YGL227W, strain vid30, stronger effect = lower value",0.939
same,normalized growth,"locus YGL240W, strain doc1, stronger effect = lower value",0.93
same,normalized growth,"locus YGL253W, strain hxk2, stronger effect = lower value",0.969
same,normalized growth,"locus YHR013C, strain ard1, stronger effect = lower value",0.623 (active)
same,normalized growth,"locus YHR027C, strain rpn1, stronger effect = lower value",0.929
same,normalized growth,"locus YHR030C, strain SLT2, stronger effect = lower value",0.955
same,normalized growth,"locus YHR079C, strain IRE1, stronger effect = lower value",0.955
same,normalized growth,"locus YHR142W, strain chs7, stronger effect = lower value",0.897
same,normalized growth,"locus YJL092W, strain hpr5, stronger effect = lower value",0.972
same,normalized growth,"locus YJL095W, strain BCK1 (second series), stronger effect = lower value",0.955
same,normalized growth,"locus YJL095W, strain BCK1, stronger effect = lower value",0.916
same,normalized growth,"locus YJL115W, strain asf1, stronger effect = lower value",0.951
same,normalized growth,"locus YJL129C, strain trk1, stronger effect = lower value",0.97
same,normalized growth,"locus YJL154C, strain vps35, stronger effect = lower value",0.939
same,normalized growth,"locus YJL164C, strain tpk1, stronger effect = lower value",0.957
same,normalized growth,"locus YJL166W, strain qcr8, stronger effect = lower value",0.955
same,normalized growth,"locus YJL187C, strain SWE1, stronger effect = lower value",0.951
same,normalized growth,"locus YJR066W, strain TOR1, stronger effect = lower value",0.92
same,normalized growth,"locus YKL160W, strain elf1, stronger effect = lower value",0.935
same,normalized growth,"locus YKR026C, strain gcn3, stronger effect = lower value",0.951
same,normalized growth,"locus YKR091W, strain srl3, stronger effect = lower value",0.951
same,normalized growth,"locus YLL001W, strain dnm1, stronger effect = lower value",0.979
same,normalized growth,"locus YLL026W, stronger effect = lower value",0.925 (active)
same,normalized growth,"locus YLL041C, strain sdh2, stronger effect = lower value",0.967
same,normalized growth,"locus YLR027C, strain aat2, stronger effect = lower value",0.95
same,normalized growth,"locus YLR113W, strain HOG1, stronger effect = lower value",0.915
same,normalized growth,"locus YLR221C, strain rsa3, stronger effect = lower value",0.958
same,normalized growth,"locus YLR258W, strain gsy2, stronger effect = lower value",0.955
same,normalized growth,"locus YLR262C, strain YPT6 (second series), stronger effect = lower value",0.776 (active)
same,normalized growth,"locus YLR320W, strain mms22, stronger effect = lower value",0.875 (active)
same,normalized growth,"locus YLR342W, strain FKS1, stronger effect = lower value",0.962
same,normalized growth,"locus YLR357W, strain rsc2, stronger effect = lower value",0.992
same,normalized growth,"locus YLR370C, strain arc18, stronger effect = lower value",0.918
same,normalized growth,"locus YLR384C, strain iki3, stronger effect = lower value",0.952
same,normalized growth,"locus YML120C, strain ndi1, stronger effect = lower value",0.934
same,normalized growth,"locus YMR058W, strain fet3, stronger effect = lower value",0.897 (active)
same,normalized growth,"locus YMR125W, strain sto1, stronger effect = lower value",0.961
same,normalized growth,"locus YMR129W, stronger effect = lower value",0.954
same,normalized growth,"locus YMR205C, strain PFK2, stronger effect = lower value",0.973
same,normalized growth,"locus YMR231W, strain pep5, stronger effect = lower value",0.969
same,normalized growth,"locus YNL071W, strain lat1, stronger effect = lower value",0.875 (active)
same,normalized growth,"locus YNL183C, strain NPR1, stronger effect = lower value",0.908
same,normalized growth,"locus YNL209W, strain ssb2, stronger effect = lower value",0.946
same,normalized growth,"locus YNL248C, strain rpa49, stronger effect = lower value",0.944
same,normalized growth,"locus YNL322C, strain KRE1 (second series), stronger effect = lower value",0.963
same,normalized growth,"locus YNR049C, strain mso1, stronger effect = lower value",0.944
same,normalized growth,"locus YOR001W, strain rrp6, stronger effect = lower value",0.95
same,normalized growth,"locus YOR070C, strain gyp1, stronger effect = lower value",0.0944 (active)
same,normalized growth,"locus YOR080W, strain dia2, stronger effect = lower value",0.973
same,normalized growth,"locus YOR083W, strain WHI5, stronger effect = lower value",0.945
same,normalized growth,"locus YOR106W, strain vam3, stronger effect = lower value",0.905
same,normalized growth,"locus YOR231W, strain MKK1, stronger effect = lower value",0.946
same,normalized growth,"locus YOR265W, strain rbl2, stronger effect = lower value",0.955
same,normalized growth,"locus YOR270C, strain vph1, stronger effect = lower value",0.414 (active)
same,normalized growth,"locus YOR290C, strain snf2, stronger effect = lower value",0.945
same,normalized growth,"locus YPL051W, strain arl3, stronger effect = lower value",0.932
same,normalized growth,"locus YPL078C, strain atp4, stronger effect = lower value",0.878 (active)
same,normalized growth,"locus YPL106C, strain sse1, stronger effect = lower value",0.732 (active)
same,normalized growth,"locus YPL240C, strain hsp82, stronger effect = lower value",0.965
same,normalized growth,"locus YPL256C, strain CLN2, stronger effect = lower value",0.961
